Compound activity as filed in PubChem BioAssay.
Rows were chosen to be rich in hits. Some 2.4% of all compounds tested hit in one or more screens of this group.
D2 antagonist – antagonizes the human D2 dopamine receptor. P14416. HEK293 TREx D2 cells, calcium flux, dopamine EC80. inhibition, % at 10 µM. 340,000 tested, 2% active; in the data active means inhibition above about 30%; inactive means below that, where a call was filed; further: 0% is about no effect
Target sequence (P14416 whole entry, looked up): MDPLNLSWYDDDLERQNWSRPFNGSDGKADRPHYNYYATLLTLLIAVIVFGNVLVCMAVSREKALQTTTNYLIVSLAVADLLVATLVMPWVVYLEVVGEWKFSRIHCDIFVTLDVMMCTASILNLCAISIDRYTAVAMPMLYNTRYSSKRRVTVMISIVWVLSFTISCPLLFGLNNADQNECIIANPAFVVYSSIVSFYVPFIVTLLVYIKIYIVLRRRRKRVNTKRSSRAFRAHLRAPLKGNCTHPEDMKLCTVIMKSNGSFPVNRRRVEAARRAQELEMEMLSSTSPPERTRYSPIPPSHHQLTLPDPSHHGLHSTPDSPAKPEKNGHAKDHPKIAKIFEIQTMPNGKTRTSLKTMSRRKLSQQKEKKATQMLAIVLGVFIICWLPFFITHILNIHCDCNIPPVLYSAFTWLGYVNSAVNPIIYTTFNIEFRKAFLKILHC
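Calcium flux kinetic readout in an inducible HEK293 TREx D2 line plated overnight at 30 C. After 180 s compound exposure, an EC80 dopamine challenge follows with another 180 s kinetic read to detect antagonism.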
D2 ag-1 – activates the human D2 dopamine receptor | DiscoveRx PathHunter D2 beta-arrestin, luminescence, 90 min; 100% = 57 uM dopamine signal | activation, % (concentration not given with the values) | P14416 | 360,000 tested, 0.084% active; in the data active means activation above about 40%; inconclusive means between about 15% and that limit
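DiscoveRx PathHunter D2 beta-arrestin cells (2,100/well) attached overnight, then compound-stimulated 90 min at 37 C in HBSS/10 mM HEPES/0.1% Tween-20 buffer; beta-galactosidase complementation read by luminescence after 1 h at ambient temperature. Dopamine 57 uM final (EC100) as control.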
D2 PAM-1 – positive allosteric modulators of human D2 dopamine receptor; P14416; HEK293 T-REx D2, calcium flux, EC20 dopamine potentiation; potentiation, % at 10 µM; 340,000 tested, 0.34% active;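 active means potentiation over 3 SD above the plate norm, cut at about 30% in these data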; further: 0% is about no effect
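Calcium flux readout, no-wash dye, 1 read/s. Inducible HEK293 Trex D2 line, overnight 30 C. Compound alone 180 s (agonist flags), then EC20 dopamine, another 180 s to score potentiation.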
D2 ag-2 – agonists of human D2 dopamine receptor | HEK293 T-REx D2 cells, calcium flux agonist mode | activation, % at 2 µM | 340,000 tested, 0.53% active;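 active means activation over 3 SD above normal in the single-dose calcium agonist read, cut at about 30% in these data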; further: 0% is about no effect
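HEK293 Trex D2 cells, tetracycline-induced, o/n 30 C 5% CO2; no-wash Ca dye, RT 30–90 min; 10-cycle baseline, 23 nl cpd added, kinetic Ca read 180 s; agonist hits = positive Ca response.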
D2 PAM-2 – potentiates the human D2 dopamine receptor allosterically | P14416 | potentiation, % (test concentration not listed) | 360,000 tested, 0.23% active | AID 624464 | DiscoveRx D2 beta-arrestin cells, luminescence, 90 min; 100% = 57 uM dopamine signal; in the data active means potentiation above about 50%; inconclusive means mostly about 30% to 49%
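PathHunter beta-arrestin assay in DiscoveRx D2 cells. Compounds were added with an EC20 of dopamine (50 nM final) for 90 min at 37 deg C. Luminescence was read 1 h after detection reagent, with 57 uM dopamine as the EC100 control.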
* marks the source's active call; other numbers are inactive results; u = inconclusive; x = no result shown.

SMILES | D2 antagonist | D2 ag-1 | D2 PAM-1 | D2 ag-2 | D2 PAM-2
CCOC(=O)C1=C(CN2CCN(c3cc(C)ccc3C)CC2)NC(=O)NC1c1ccccc1 (configuration not stated) | x | x | 13 | 0 | x
Cc1ccc(C(=O)NC(C)C(c2cccs2)N2CCCC2)s1 (configuration not stated) | -4 | 7 | 33* | 0 | -19
C/C(=N\NC(=O)C1(C)CC1(Br)Br)c1cccc(NC(=O)C2CCC2)c1 (configuration not stated) | 30* | -5 | -1 | -1 | 2
O=C(NCc1nc2ccccc2[nH]1)c1cccc(S(=O)(=O)N2CCOCC2)c1 | 38* | -3 | -2 | 0 | -9
Cc1ccc(C)c(N2N=C(C(=O)Nc3ccc(N4CCOCC4)cc3)CCC2=O)c1 | 35* | -3 | 0 | 0 | -11
Cc1ccc(S(=O)(=O)c2cc3c(=O)n4ccccc4nc3n(C)c2=N)cc1C | 4 | -3 | 36* | 0 | -3
CCOCCCNC(=O)c1cc(C)nn1-c1ccccc1 | 36* | -6 | 6 | 1 | -5
COc1ccc2c(c1)Cc1sc(NC(=O)c3ccc(Cl)cc3)nc1-2 | x | x | 0 | 0 | x
Cc1ccc(C(C)C)c(OCc2nc(-c3nonc3N)no2)c1 | 33* | 1 | 6 | -1 | -6
C[C@@H]1CN([C@@H](C)CO)C(=O)CCCn2nncc2CO[C@H]1CN(C)S(=O)(=O)c1ccc(Oc2ccccc2)nc1 | x | -4 | x | x | 1
Cn1cc(/C=N/NC(=O)c2cc3cc(Br)ccc3o2)c2ccccc21 | 66* | -3 | -21 | 0 | -9
Cc1ccc(Nc2sc(C(=O)c3ccccc3)c(N)c2S(=O)(=O)c2ccccc2)c(C)c1 | x | x | 8 | -1 | x
CCN(CC)c1ccc2cc(-c3nc(-c4ccc(OC)cc4)cs3)c(=O)oc2c1 | 71* | u | -19 | 101* | 25
O=C1C2CCCN2C(c2ccccc2)N1c1nccs1 (configuration not stated) | 67* | -1 | 1 | 0 | -1
COC(=O)c1sc(S(=O)(=O)Nc2ccc(C)cc2)c(C(=O)OC)c1C | 4 | -4 | 32* | 5 | 1
CC(=O)c1sc(N/N=C\c2ccc(Br)cc2)nc1C | 2 | 5 | 10 | 1 | 13
COCCCn1c(SCc2nnc(-c3ccccc3)o2)nc2sc3c(c2c1=O)CCC3 | -3 | -1 | 33* | 1 | 1
Cc1nc(CC(=O)Nc2ccc(C)c(C)c2)cs1 | x | x | 7 | 0 | x
COc1cccc(-n2c(=O)c3c(C)c(C(=O)N(C)C)sc3n(CC(=O)NCC3CCCO3)c2=O)c1 (configuration not stated) | 41* | -3 | 1 | 0 | 1
COc1ccc(OCC(=O)N/N=C\c2ccco2)cc1 | -1 | 3 | -2 | 0 | 3
CCCCN1C(=O)C(=O)N(CC(=O)Nc2cc(S(=O)(=O)N(C)C)ccc2C)C1=O | -20 | 0 | -8 | 0 | -5
COc1cc(OC)cc(C(=O)Nc2ccc(-n3cnnn3)c(C)c2)c1 | 38* | -3 | 3 | -2 | 4
O=C(CSc1nc2sc3c(c2c(=O)[nH]1)CCCC3)NCCO | 42* | -6 | -8 | 0 | -8
CCn1c(SCC(=O)Nc2ccc3c(c2)c2ccccc2n3CC)nnc1-c1ccco1 | 45* | 0 | 9 | 0 | -21
COc1ccc(CNC(=O)c2cc(-c3ccco3)on2)cc1 | -2 | -1 | -12 | 0 | -6
SMILES | D2 antagonist | D2 ag-1 | D2 PAM-1 | D2 ag-2 | D2 PAM-2
O=C(CSc1nc(=O)n(Cc2ccncc2)c2c1CCC2)Nc1ccccc1 | x | x | 9 | 0 | x
O=C1NC(=S)SC1=Cc1cccs1 | x | -7 | x | x | -11
CN(C)C(=O)CCc1ccc2c3c([nH]c2c1)[C@]1(C)[C@@H](C(=O)N2CCOCC2)C[C@H](CC(=O)NCCC2=CCCCC2)C(=O)N1CC3 | x | -2 | x | x | x
COc1ccccc1C(CNC(=O)c1ccc(-c2ccccc2Cl)o1)N1CCCC1 (configuration not stated) | 11 | -2 | -20 | 1 | -69
CCOc1ccccc1C(=O)NC1(C(F)(F)F)C(=O)Nc2c1c(=O)[nH]c(=O)n2-c1ccccc1 (configuration not stated) | x | x | 2 | 0 | x
CCN(CC)c1ccc(/C=C/C(=O)c2ccc(Br)cc2)cc1 | 71* | -2 | -21 | 94* | 15
Cc1cc(C)cc(OCc2nnc(SCC(=O)N3CCCCC3)o2)c1 | -4 | -2 | 44* | -1 | -2
Nc1ccc(N(CCO)CCO)cc1 | 12 | u | 5 | 3 | 64*
COc1ccc(CNC(=O)C2CCCN2C(=O)Nc2cccc(Cl)c2)cc1 (configuration not stated) | x | -4 | x | x | -6
CCCCN1C(=O)/C(=C/C=C2\Oc3ccccc3N2CC)SC1=S | -7 | 2 | -5 | 61* | -8
CCN1CCc2c(C#N)c(NCc3ccccc3)nc(N(CC)CC)c2C1 | 46* | -2 | -8 | 3 | -37
O=C(CCn1c(=O)sc2ccccc21)NCc1ccccc1 | 20 | -4 | -19 | 0 | -11
O=C(N=NC(=O)c1ccc2c(O)n(C3CCCCC3)c(O)c2c1)c1cccnc1 | -22 | -5 | 40* | 1 | -8
Clc1ccc(-c2c[n+](Cc3ccc(Cl)c(Cl)c3)c3n2CCC3)cc1 | 41* | x | -20 | -1 | x
CCc1ccc(S(=O)(=O)c2cn(Cc3ccccc3)c3cc(N4CCCC4)c(F)cc3c2=O)cc1 | x | x | -6 | 0 | x
Cc1ccc(NC(=O)COc2coc(CN3CCN(Cc4ccccc4)CC3)cc2=O)cc1 | 4 | 4 | 11 | -1 | -7
CCN1CCN(c2nc3c(C)cccn3c(=O)c2/C=C(\C#N)S(=O)(=O)c2ccccc2)CC1 | 37* | 0 | x | 0 | -7
CCN(CC)S(=O)(=O)c1ccc(-n2cnc3cc(C)c(C)cc32)nc1 | -10 | -1 | 38* | 1 | -10
CC(=O)N1CCc2cc(CNS(=O)(=O)c3ccccc3C(F)(F)F)ccc21 | x | x | 5 | 1 | x
Fc1ccc(NC(=S)NC2CC3CCC(C2)N3Cc2ccco2)cc1 (configuration not stated) | x | -3 | x | x | -16
CCOc1ccc(C(=O)Nc2ccccc2NC(C)=O)cc1OCC | 103* | 0 | -37 | -2 | -9
C(=N\Nc1nc(-c2ccccc2)cs1)/c1cccs1 | -11 | 13 | 5 | -1 | 63*
Cc1ccc(Cn2c(=O)c3cccnc3n(Cc3ccc(C)cc3)c2=O)cc1 | x | x | 8 | 0 | x
Cc1ccc2c(CC(=O)Nc3c(C(=O)c4ccc(F)cc4)oc4ccccc34)coc2c1C | x | x | 12 | -1 | x
Cc1ccc(F)cc1NC(=O)CCOc1ccccc1 | 32* | 0 | -6 | -1 | -6
CCN1C(=O)c2cccc3c(N)ccc(c23)C1=O | 61* | 14 | -9 | 151* | 2
